From PubChem BioAssay AID1578 (Sanford-Burnham Center for Chemical Genomics, 2009)
About 3,000 (1%) of roughly 290,000 compounds were called active. This is one part of a sample in which actives are shown more often than they occur. A number with no mark means an inactive call. No stated cut-off is given here; in the data, active means inhibition mostly above about 36% (no sharp cut-off); inactive means mostly below about 34%.

Assay: NOD1 signaling inhibitors, primary screen, cell-based, luminescence, uHTS (AID 1578);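 further: HEK-293T reporter cells stimulated with the NOD1 agonist gamma-tri-DAP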
Details: NOD1-driven NF-kB luciferase reporter cells, at 4 µM, active compounds read high

Row | Structure (SMILES) | inhibition
1 | CC(Oc1ccc(Cl)cc1Cl)c1nc(-c2ccc(NC(=O)c3ccccn3)cc2)no1 (centres undefined) | -18.6%
2 | Cc1cc(NC(=O)CSc2nc3ccsc3c(=O)n2CCCC(=O)NCCc2ccccc2)no1 | -20%
3 | CC1=Nc2cc(C(=O)NCCCOC(C)C)ccc2Sc2ccccc21 | 3.6%
4 | COc1ccc(N)c2c1C(=O)c1ccccc1C2=O | -34.4%
5 | Cc1ccc(CCCOC(=O)CN2CCCCC2)cc1 | -29.9%
6 | Cc1nc2c(ccc3nc(NC(=O)Cc4ccccc4)sc32)s1 | -51.4%
7 | Cc1cc(C(=O)N/N=C/c2c(C)nn(-c3ccccc3)c2Cl)n[nH]1 | -4.6%
8 | O=C(Nc1scc(-c2cccs2)c1C(=O)O)c1cccs1 | -40.1%
9 | Cc1ccc(Cn2c3ccccc3c3cn[nH]c(=O)c32)cc1 | 59.1% (active)
10 | NC(=O)c1cc(-c2csc(NCCc3ccccc3)n2)ccc1O | -52.8%
11 | c1ccc2c(CCNc3ncnc4nc[nH]c34)c[nH]c2c1 | 20.4%
12 | CC(=O)N(C(C)=O)c1ncnc2c1c(-c1ccc(Cl)cc1)nn2C(C)(C)C | 71.2% (active)
13 | CCOc1ccc(/C=N/NC(=O)C(=O)N2CCCCCC2)c2ccccc12 | 12%
14 | N#Cc1c(-c2ccccc2)cc(-c2ccccc2)nc1SCCC(=O)O | 3.1%
15 | COc1ccc(NC(=O)CCCn2cnc3ccccc3c2=O)cc1 | 9%
16 | CCOC(=O)c1cnc(N2CCN(c3ccccc3)CC2)[nH]c1=O | 1.6%
17 | CCOC(=O)N/N=C/c1c(C)nn(-c2ccccc2Cl)c1Cl | -46.5%
18 | O=C(CCn1c2c(c3ccccc31)CCCC2)NNC(=O)c1ccc([N+](=O)[O-])cc1 | -4.7%
19 | Cn1c(CO)cnc1SCc1ccc(Cl)cc1 | -5.4%
20 | Cc1nc(Cl)c2c(n1)NC(=O)CO2 | 0.5%
21 | COc1cc(/C=C/C(=O)O)cc(S(=O)(=O)N2CCc3ccccc3C2)c1OC | -13.2%
22 | CCCCOCCCNc1ncnc2c1[nH]c1ccccc12 | 65.9% (active)
23 | O=C(O)c1ccc(Nc2nc3ccccc3nc2NS(=O)(=O)c2cccs2)cc1 | -3.1%
24 | Cc1ccc(-n2[nH]c(C)c(/C=N/NC(=O)c3cccc([N+](=O)[O-])c3)c2=O)cc1C | 92.8% (active)

Row | Structure (SMILES) | inhibition
25 | NC(=O)C1CCN(C(=O)c2ccc3c(c2)S(=O)(=O)c2ccccc2C3=O)CC1 | 1.2%
26 | O=C(O)c1ccc2nc(-c3ccccc3)sc2c1 | 26.5%
27 | O=C(Nc1nc2ccccc2[nH]1)c1ccc(Br)o1 | -21.2%
28 | CC1C=CCC2C(=O)N(c3cccc(C(=O)Nc4ccc(Br)cc4)c3)C(=O)C12 (centres undefined) | -16.6%
29 | Cc1cc(OCC(=O)N(C(C)C)C(C)C)ccc1Cl | -6.4%
30 | Cc1cccc2c(=O)cc(C(F)(F)F)[nH]c12 | 1.3%
31 | Fc1ccccc1NC(=S)NCCc1ccccc1 | 11.7%
32 | CCOC(=O)N1CCC(N(CCN(C)C)C(=S)Nc2cc(Cl)cc(Cl)c2)CC1 | 65.6% (active)
33 | COc1cc(/C=N/O)cc(Br)c1OS(=O)(=O)c1ccc(C)cc1 | 78% (active)
34 | CCOc1ccc(S(=O)(=O)N(C)c2ccc(OCC(=O)NCCc3ccc(OC)cc3)cc2)cc1 | -14%
35 | CN(C)c1ccc(/C=C2\C(=N)N3N=C(CC(=O)N4CCCC4)SC3=NC2=O)cc1Br | -16.4%
36 | O=C(NC(CC(=O)N1CCN(c2ccc([N+](=O)[O-])cc2)CC1)c1ccccc1)c1ccccc1Cl (centres undefined) | -5.6%
37 | Cc1ccc(/C=C2\C(=O)Nc3ccccc32)o1 | -9.5%
38 | COc1ccc(CS(=O)(=O)/C(Cl)=C(/Cl)C(=O)Nc2ccc(OC)nc2)cc1 | 78.4% (active)
39 | COc1ccccc1-c1cc(C(F)(F)F)nc(S(=O)(=O)CCCC(=O)Nc2cc(C)on2)n1 | 37%
40 | CC(C)N=C(NS(=O)(=O)c1ccccc1)C(Cl)(Cl)Cl | 62.8% (active)
41 | Fc1ccc(-n2ncc3c(SCc4cccnc4)ncnc32)cc1 | -6.1%
42 | Cc1cccc(C)c1NC(=O)CSc1nnc([C@@H]2CCCN2C(=O)OC(C)(C)C)o1 | -0.7%
43 | COc1ccc(-c2cc(=O)oc3cc(OC(=O)C4CCCCC4)ccc23)cc1 | 87.8% (active)
44 | COc1cccc(C(=O)NCCNC(=O)c2ccc(C)nc2)c1 | -6.6%
45 | COc1cc(-c2nnc3sc(C4CCCCC4)nn23)cc(OC)c1OC | -20.6%
46 | COc1ccc(C(=O)NNC(=O)CN2CCC(n3nnc4cc(C)ccc43)CC2)cc1 | -14.9%
47 | O=S(=O)(O)c1nc2ccccc2n1Cc1ccccc1 | 82.8% (active)
48 | CC1CCCCC1NC(=O)CSc1nnc(-c2ccccc2)n1N (centres undefined) | 11.7%

Row | Structure (SMILES) | inhibition
49 | O=C1NC(=S)S/C1=C\c1ccc(SCc2ccco2)o1 | -10.8%
50 | CCOc1ncccc1C(=O)N1CCN(C(c2ccccc2)c2ccccc2)CC1 | -13%
51 | O=C(Nc1cccnc1Oc1ccc(Cl)cc1)c1cccc2ccccc12 | -9.2%
52 | COc1ccc(/C=C/c2ccc3cccc(O)c3n2)cc1Br | 6.9%
53 | Cc1cc(/C=C2\SC(=S)N(Cc3ccco3)C2=O)c(C)n1-c1cccnc1 | 8.2%
54 | Cc1cc(SCC(=O)c2cccs2)n2nc(C)c(-c3ccccc3)c2n1 | 20.3%
55 | CC(C)NC(=O)CN(Cc1ccc2c(c1)OCO2)C(=O)CCC(=O)Nc1ccccn1 | -22.2%
56 | COc1ccc(C(=O)c2coc3ccc(O)c(CN4CCCCC4)c23)cc1 | 9.4%
57 | Cc1ccc(C(=O)CSc2nnc(-c3ccccc3N)n2C)cc1C | -30.8%
58 | CCOC(=O)CNC(=O)CSc1nnc(NC(=O)c2ccc(S(=O)(=O)N3CCOCC3)cc2)s1 | -3.6%
59 | CCOc1cccc(CNc2ccc(O)cc2)c1OCc1ccc(Cl)cc1Cl | 7.6%
60 | c1csc(-c2nnc(N3CCOCC3)c3ccccc23)c1 | 2.4%
61 | O=C(CCCN1C(=O)/C(=C/c2cccs2)SC1=S)Nc1ccccc1O | -2%
62 | Cc1ccc(C(=O)Nc2cccc(C(=O)O)c2)cc1 | 73.3% (active)
63 | CCOC(=O)C1CCN(CC(O)COCc2ccc(Cl)cc2)CC1 (centres undefined) | -12.3%
64 | COc1ccc(CNC(=O)CCSCc2ccc(C)cc2)cc1 | -7.5%
65 | CCOC(=O)C(=Cc1ccc(F)cc1)C(=O)OCC | 31.2%
66 | CCN(CC)C(=O)CSc1n[nH]c(=S)n1N | -12.5%
67 | Brc1ccc(-c2ccc(/C=N/Nc3nncc(-c4ccccc4)n3)o2)cc1 | -106%
68 | c1ccc(-n2ncc3c(N4CCC5(CC4)OCCO5)ncnc32)cc1 | -67%
69 | CCOC(=O)Cn1nc(C)c(NC(=O)COc2ccc([N+](=O)[O-])cc2)c1C | -8.3%
70 | COc1cc2c(C(=O)NCCN(C)C)cn(CC(C)C)c(=O)c2cc1OC | 1.3%
71 | CCCCN(c1ccccc1)c1ncnc2nc[nH]c12 | 36.9%
72 | CC(c1ccco1)N(C(=O)C12CC3CC(CC(C3)C1)C2)c1ccccn1 (centres undefined) | 17.1%

Row | Structure (SMILES) | inhibition
73 | CCc1nc(NCc2ccc3c(c2)OCO3)c2oc3ccccc3c2n1 | 23.2%
74 | COc1ccccc1-c1cc(C(=O)Nc2ccccc2SC)no1 | -10%
75 | Fc1ccc(C2=NN(c3ccccc3)C(c3ccco3)C2)cc1 (centres undefined) | 4%
76 | COc1ccc(C2C(C#N)=C(N)Oc3n[nH]c(C)c32)cc1Cn1nc(C)c([N+](=O)[O-])c1C (centres undefined) | -12.1%
77 | [O-][n+]1cccc2c(Br)cc(Br)c(O)c21 | 86% (active)
78 | COc1ccc(-c2csc(N3CCC(c4ccccc4)C3)n2)cc1 (centres undefined) | 26.8%
79 | COc1ccccc1N(C)S(=O)(=O)c1ccc(Cl)c(C(=O)NCCCN2CCOCC2)c1 | -22.8%
80 | COc1ccc(CCNC(=O)c2nnn(CC(=O)Nc3ccc(C)cc3C)c2N)cc1OC | -14.4%
81 | O=C(C1=C[C@@H](c2csc3ccccc23)C[C@@H](OCCCCO)O1)N1CCN(Cc2ccc3c(c2)OCO3)CC1 | -7.2%
82 | Cc1nn(-c2ccccc2)nc1C(=O)Nc1nnc(C(F)(F)F)s1 | 54.4% (active)
83 | CCOc1cc(NC(=O)CCl)c(OCC)cc1NC(=O)CCl | 71.2% (active)
84 | CC(=O)c1c(C)[nH]c(C(=O)OCC(=O)Nc2ccccc2Cl)c1C | 51.1% (active)
85 | COc1ccc(/C=N/NC(=O)CCn2nnc3ccccc32)cc1 | -3.7%
86 | O=C1CCN(CCCc2ccccc2)CCN1[C@H](CO)Cc1ccccc1 | -31.4%
87 | CCc1nc(Nc2ccc(OC)c(OC)c2)c2nnn(Cc3ccccc3Cl)c2n1 | 58.7% (active)
88 | CCCNC(=O)c1cc(S(=O)(=O)N2CCc3ccccc32)cn1C | 30.1%
89 | O=C1c2ccccc2NC(c2cccs2)N1NS(=O)(=O)c1ccccc1 (centres undefined) | -22.6%
90 | CCCN1C/C(=C/c2ccc3c(c2)OCO3)C(=O)/C(=C/c2ccc3c(c2)OCO3)C1 | 67.2% (active)
91 | Cc1cc(C)cc(NC(=O)COc2ccc(C(=S)N3CCOCC3)cc2)c1 | -14.5%
92 | CCCC(=O)C1=C(O)C(C(=O)OC)C(C)(C)CC1=Nc1ccccc1 (centres undefined) | -9.6%
93 | CC(C)C1OC2(C)OC(=N)C1(C#N)C(C#N)(C#N)C2c1ccccc1 (centres undefined) | 78.7% (active)
94 | COc1ccccc1NC(=S)NC(=O)/C=C/c1ccco1 | -34.4%
